Laboratory results reported in PubChem BioAssay.
Calls of active or inactive are those of the source. Unless noted, how the calls were made is not given here.

Assays:
[1] = anti-His antibody binders, primary screen, artefact control for SMM control protein annotation, biochemical, small-molecule microarray, 635 nm fluorescence (AID 1128); conditions: anti-His Alexa647 antibody binding, higher = more signal;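 further: score merges feature fluorescence with signal-to-noise for each printed compound spot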
[2] = system: Human papillomavirus type 1a E7 protein (residues 1-88); assay: HPV1a E7 small-molecule binders, primary screen, biochemical, small-molecule microarray, residues 1-88, 635 nm (AID 1129); conditions: small-molecule microarray binding, fluorescence 635 nm; higher = more signal
[3] = molecular target: Focal adhesion kinase 1 (Homo sapiens) (UniProt Q05397); assay: small-molecule microarray binders of FAK, primary screen, biochemical, 635/667 nm fluorescence, BSA, DTT (AID 1130); conditions: PTK2 binding, 635 nm fluorescence, higher = more signal;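 further: composite of spot emission at 667 nm and signal to noise over triplicate slides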
[4] = system: Fibrinogen (Alexa647-labelled); assay: fibrinogen binders on compound microarrays, profiling panel, artefact control for SMM control-protein annotation, biochemical, small-molecule microarray, 635/667 nm fluorescence (AID 1131); conditions: fibrinogen-A647 binding fluorescence, higher = more signal;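 further: z-score merges 667 nm fluorescence with per-spot signal-to-noise over triplicate slides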
[5] = molecular target: Follistatin (Homo sapiens) (UniProt P19883); assay: follistatin binders on small-molecule microarrays, primary screen, biochemical, small-molecule microarray, 635/667 nm fluorescence (AID 1132); conditions: FST binding, 635 nm fluorescence, higher = more signal
[6] = molecular target: Fibroblast growth factor 2 (Homo sapiens) (UniProt P09038); assay: FGF2 binders on small-molecule microarrays, primary screen, biochemical, small-molecule microarray, 635/667 nm fluorescence (AID 1133); conditions: small-molecule microarray binding, FGF2, fluorescence 635/667; higher = more signal
[7] = mitochondrial membrane potential change in A549 cells, profiling panel, cell-based, JC-1 fluorescence, basal, 24 h, 100 nL (AID 1138); conditions: higher = more signal;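 further: A549 lung adenocarcinoma cells under basal conditions with no added stimulus; test concentration not given here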
Lefty1 = Lefty1 binders on small-molecule microarrays, primary screen, biochemical, small-molecule microarray, 635/667 nm fluorescence (AID 1139); conditions: small-molecule microarray binding, fluorescence 635/667; higher = more signal
[8] = system: wheat germ agglutinin (Triticum aestivum), Alexa647-labelled; assay: wheat germ agglutinin binders on compound microarrays, profiling panel, artefact control for SMM control-protein annotation, biochemical, small-molecule microarray, 635/667 nm fluorescence (AID 1140); conditions: WGA-A647 binding, 635 nm fluorescence, higher = more signal;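 further: score merges 667 nm feature emission with signal to noise over triplicate slides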
[9] = molecular target: Luciferin 4-monooxygenase (Photinus pyralis) (UniProt P08659); assay: firefly luciferase enzyme inhibitors, primary screen, biochemical, luminescence, purified enzyme, 2006 set (AID 1141); conditions: SteadyGlo luminescence, 30 min, higher = more signal, called active from +8 up or from −8 down;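 further: cell-free assay with purified firefly luciferase at 100 ng per well in PBS; test concentration not given here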
[10] = system: Wnt5a (protein binding on small-molecule microarray); assay: Wnt5a binders on small-molecule microarray, primary screen, biophysical, 635/667 nm fluorescence (AID 1142); conditions: 635 nm fluorescence, higher = more signal;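 further: fluorescence read at 667 nm with signal to noise per printed feature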
[11] = cell viability in Huh7 cells, primary screen, cytotoxicity control for HCV replication inhibitor project, CellTiter-Glo luminescence, basal, 48 h (AID 1143); conditions: Huh7 HCV replicon, higher = more signal, called active from +8 up or from −8 down;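 further: Huh7 hepatoma cells carrying a hepatitis C replication reporter with no stimulus; test concentration not given here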
[12] = P. aeruginosa biofilm formation inhibitors, primary screen, PAO1 strain, BacTiter-Glo luminescence, LB-PBS (AID 1144); conditions: 12 h, higher = more signal
[13] = CREB reporter modulators without forskolin, primary screen, cell-based, PC12, CRE-LacZ reporter, unstimulated (AID 1145); conditions: no forskolin, luminescence, 4.5 h, higher = more signal, called active from +8 up or from −8 down
[14] = CREB reporter modulators under forskolin, primary screen, cell-based, PC12, CRE-LacZ reporter, forskolin-stimulated (AID 1146); conditions: luminescence, 4.5 h, higher = more signal, called active from +8 up or from −8 down;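 further: PC12 cells with 6xCRE LacZ reporter stimulated by forskolin 10 µM; beta-galactosidase reporter signal reflecting CREB driven transcription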
[15] = molecular target: Streptavidin (Streptomyces avidinii) (UniProt P22629); assay: streptavidin binders on small-molecule microarray, primary screen, artefact control for SMM compound annotation, biophysical, 635/667 nm fluorescence (AID 1147); conditions: streptavidin binding, higher = more signal;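 further: signal reflects streptavidin binding to arrayed compounds as a control protein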
[16] = small-molecule binders of probe aInhba, primary screen, biochemical, small-molecule microarray, 635/667 nm fluorescence (AID 1148); conditions: higher = more signal;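 further: score merges 667nm spot fluorescence with signal-to-noise for antibody binding to printed compounds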
Torsin-1A (Homo sapiens) [17] = molecular target: Torsin-1A (Homo sapiens) (UniProt O14656); assay: torsin A binders from cell lysate, primary screen, small-molecule microarray, wild-type, 635/667 nm (AID 1149); conditions: COS7 hTOR1A-WT lysate, 635 nm fluorescence, higher = more signal
Torsin-1A (Homo sapiens) [18] = molecular target: Torsin-1A (Homo sapiens) (UniProt O14656); assay: small-molecule binders of mutant TOR1A in lysate, primary screen, cell lysate, small-molecule microarray, COS7 lysate, 635/667 nm fluorescence (AID 1150); conditions: COS7 hTOR1A mutant lysate, 635 nm fluorescence, higher = more signal;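 further: score pools 667 nm emission and signal to noise measuring lysate protein binding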
[19] = system: Sonic hedgehog protein (Shh); assay: small-molecule binders of Shh protein, primary screen, biochemical, small-molecule microarray, 635/667 nm fluorescence (AID 1151); conditions: small-molecule microarray binding, 635 nm fluorescence; higher = more signal;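 further: Shh protein binding to compounds spotted on small-molecule microarray slides; score combines spot fluorescence intensity with signal-to-noise across triplicate slides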

Chain of Luciferin 4-monooxygenase (Photinus pyralis) (P08659 whole entry, looked up): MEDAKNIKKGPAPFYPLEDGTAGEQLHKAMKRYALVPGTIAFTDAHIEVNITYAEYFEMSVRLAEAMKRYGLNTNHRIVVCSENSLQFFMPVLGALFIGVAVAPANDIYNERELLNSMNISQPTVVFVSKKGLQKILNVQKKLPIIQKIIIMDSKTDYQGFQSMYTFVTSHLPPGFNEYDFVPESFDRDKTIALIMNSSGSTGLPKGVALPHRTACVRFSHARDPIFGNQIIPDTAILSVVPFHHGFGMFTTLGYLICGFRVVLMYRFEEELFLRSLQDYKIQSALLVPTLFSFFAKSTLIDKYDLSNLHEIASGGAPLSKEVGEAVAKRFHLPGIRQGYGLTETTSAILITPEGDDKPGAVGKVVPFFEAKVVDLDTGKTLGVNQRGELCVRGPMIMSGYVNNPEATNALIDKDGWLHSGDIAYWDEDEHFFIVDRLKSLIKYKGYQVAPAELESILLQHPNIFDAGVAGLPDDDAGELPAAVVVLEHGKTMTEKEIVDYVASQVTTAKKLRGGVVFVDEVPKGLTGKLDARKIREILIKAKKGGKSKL
Chain of Streptavidin (Streptomyces avidinii) (P22629 whole entry, looked up): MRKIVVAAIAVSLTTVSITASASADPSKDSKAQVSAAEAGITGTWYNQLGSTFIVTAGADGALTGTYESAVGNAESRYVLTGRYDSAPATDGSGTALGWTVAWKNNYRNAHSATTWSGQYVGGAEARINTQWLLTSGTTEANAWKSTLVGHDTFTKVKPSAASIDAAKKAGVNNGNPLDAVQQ
Chain of Fibroblast growth factor 2 (Homo sapiens) (P09038 whole entry, looked up): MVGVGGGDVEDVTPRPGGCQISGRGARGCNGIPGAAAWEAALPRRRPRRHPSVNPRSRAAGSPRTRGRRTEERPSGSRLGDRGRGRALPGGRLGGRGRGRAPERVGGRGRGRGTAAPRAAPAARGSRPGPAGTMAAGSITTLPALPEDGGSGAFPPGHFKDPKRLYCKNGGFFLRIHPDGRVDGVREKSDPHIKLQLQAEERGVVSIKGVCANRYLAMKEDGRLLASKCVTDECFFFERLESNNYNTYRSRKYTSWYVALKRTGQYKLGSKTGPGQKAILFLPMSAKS
Chain of Focal adhesion kinase 1 (Homo sapiens) (Q05397 whole entry, looked up): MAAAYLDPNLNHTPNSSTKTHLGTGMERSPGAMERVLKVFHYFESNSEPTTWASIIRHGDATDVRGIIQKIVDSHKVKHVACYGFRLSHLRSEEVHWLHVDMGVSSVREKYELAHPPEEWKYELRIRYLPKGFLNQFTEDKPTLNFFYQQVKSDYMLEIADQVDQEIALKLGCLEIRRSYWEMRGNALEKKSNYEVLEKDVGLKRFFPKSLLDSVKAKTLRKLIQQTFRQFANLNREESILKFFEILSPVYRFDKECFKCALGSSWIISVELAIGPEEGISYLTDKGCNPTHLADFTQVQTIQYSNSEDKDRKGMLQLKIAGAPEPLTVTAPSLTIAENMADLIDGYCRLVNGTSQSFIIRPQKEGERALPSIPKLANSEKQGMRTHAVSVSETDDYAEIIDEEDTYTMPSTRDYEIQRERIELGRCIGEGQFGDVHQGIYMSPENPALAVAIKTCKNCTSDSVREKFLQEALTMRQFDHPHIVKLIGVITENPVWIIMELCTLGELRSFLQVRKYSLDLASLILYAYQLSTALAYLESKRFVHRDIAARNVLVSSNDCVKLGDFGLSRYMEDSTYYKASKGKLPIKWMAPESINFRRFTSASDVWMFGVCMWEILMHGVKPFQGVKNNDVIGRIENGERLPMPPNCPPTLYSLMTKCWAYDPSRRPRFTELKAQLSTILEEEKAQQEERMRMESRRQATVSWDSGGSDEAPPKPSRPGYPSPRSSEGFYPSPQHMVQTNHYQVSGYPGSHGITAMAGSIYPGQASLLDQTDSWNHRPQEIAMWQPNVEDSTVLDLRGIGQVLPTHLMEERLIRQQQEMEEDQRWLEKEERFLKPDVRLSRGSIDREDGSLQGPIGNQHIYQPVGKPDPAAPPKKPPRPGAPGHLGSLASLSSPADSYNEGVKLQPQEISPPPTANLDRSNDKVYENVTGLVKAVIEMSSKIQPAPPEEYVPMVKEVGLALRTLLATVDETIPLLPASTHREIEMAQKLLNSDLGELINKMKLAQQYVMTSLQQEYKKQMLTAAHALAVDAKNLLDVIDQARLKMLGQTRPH
Chain of Follistatin (Homo sapiens) (P19883 whole entry, looked up): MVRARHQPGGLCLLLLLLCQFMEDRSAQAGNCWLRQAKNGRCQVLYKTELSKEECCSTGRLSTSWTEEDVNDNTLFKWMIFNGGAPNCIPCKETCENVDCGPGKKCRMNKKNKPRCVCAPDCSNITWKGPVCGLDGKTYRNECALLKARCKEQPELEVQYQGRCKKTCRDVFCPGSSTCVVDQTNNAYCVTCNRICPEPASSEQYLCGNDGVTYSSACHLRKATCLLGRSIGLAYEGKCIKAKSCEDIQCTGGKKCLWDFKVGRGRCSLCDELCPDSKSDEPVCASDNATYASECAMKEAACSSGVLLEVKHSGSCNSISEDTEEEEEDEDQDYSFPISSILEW
Chain of Torsin-1A (Homo sapiens) (O14656 whole entry, looked up): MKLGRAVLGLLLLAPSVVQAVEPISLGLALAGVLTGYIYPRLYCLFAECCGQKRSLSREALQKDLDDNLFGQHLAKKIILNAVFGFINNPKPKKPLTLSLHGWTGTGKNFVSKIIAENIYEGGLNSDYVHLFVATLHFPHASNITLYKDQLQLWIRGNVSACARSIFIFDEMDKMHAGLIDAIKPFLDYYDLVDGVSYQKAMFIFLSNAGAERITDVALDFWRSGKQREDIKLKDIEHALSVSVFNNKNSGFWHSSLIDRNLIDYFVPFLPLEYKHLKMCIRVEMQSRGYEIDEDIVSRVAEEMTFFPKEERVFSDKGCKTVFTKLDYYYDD

## O=C1c2ccccc2C(=O)C2CC([C@H]3Oc4ccccc4S(=O)(=O)N4CCC[C@@H]34)=CCC12 (stereo not given in full)
[1]
  composite z-score: -0.0332
[2]
  composite z-score: 0.101
[3]
  composite z-score: 0.867
[4]
  composite z-score: 0.788
[5]
  composite z-score: -0.0849
[6]
  composite z-score: 0.189
[7]
  z-score: -0.309
Lefty1
  composite z-score: -0.02
[8]
  composite z-score: 0.47
[9]
  z-score: -0.759 (inactive)
[10]
  composite z-score: -0.0428
[11]
  z-score: -3.06 (inactive)
[12]
  z-score: 0.618 (inactive)
[13]
  z-score: 6.12 (inactive)
[14]
  z-score: -1.59 (inactive)
[15]
  composite z-score: 0.161
[16]
  composite z-score: -0.0471
Torsin-1A (Homo sapiens) [17]
  composite z-score: 0.208
Torsin-1A (Homo sapiens) [18]
  composite z-score: 0.402
[19]
  composite z-score: -0.133

## CN1C(=O)C2C=CC(C(O)COCc3ccccc3)N(Nc3ccccc3)C2C1=O (stereo not given)
[1]
  composite z-score: 0.563
[2]
  composite z-score: 0.593
[3]
  composite z-score: 0.324
[4]
  composite z-score: 0.711
[5]
  composite z-score: 0.433
[6]
  composite z-score: -0.11
[7]
  z-score: 1.64
Lefty1
  composite z-score: 0.135
[8]
  composite z-score: 0.681
[9]
  z-score: 0.982 (inactive)
[10]
  composite z-score: 0.122
[11]
  z-score: 0.631 (inactive)
[12]
  z-score: -0.0726 (inactive)
[13]
  z-score: 1.59 (inactive)
[14]
  z-score: -0.236 (inactive)
[15]
  composite z-score: 0.37
[16]
  composite z-score: -0.018
Torsin-1A (Homo sapiens) [17]
  composite z-score: -0.24
Torsin-1A (Homo sapiens) [18]
  composite z-score: 0.162
[19]
  composite z-score: 0.0686

## CCOC(=O)C[C@H]1[C@H](OC(=O)Cc2ccc3c(c2)OCO3)[C@@H](NC(=O)c2ccccc2)c2cc(OCCCO)ccc2N1C(=O)c1ccccc1
[1]
  composite z-score: -0.226
[2]
  composite z-score: 0.669
[3]
  composite z-score: -0.061
[4]
  composite z-score: 0.731
[5]
  composite z-score: 0.392
[6]
  composite z-score: 0.383
[7]
  z-score: 0.673
Lefty1
  composite z-score: 0.557
[8]
  composite z-score: 1.25
[9]
  z-score: -0.207 (inactive)
[10]
  composite z-score: -0.0373
[11]
  z-score: -0.363 (inactive)
[12]
  z-score: -0.669 (inactive)
[13]
  z-score: 0.512 (inactive)
[14]
  z-score: 0.484 (inactive)
[15]
  composite z-score: 0.243
[16]
  composite z-score: -0.128
Torsin-1A (Homo sapiens) [17]
  composite z-score: 0.0229
Torsin-1A (Homo sapiens) [18]
  composite z-score: 0.403
[19]
  composite z-score: 0.85

## COC(=O)[C@@]1(Cc2ccc(F)cc2)[C@@H]2[C@@H](CC(=O)[C@H]2CC(=O)C(=O)N2CCCC2)CN1C(=O)c1ccccc1
[1]
  composite z-score: 0.266
[2]
  composite z-score: 1.24
[3]
  composite z-score: 1.51
[4]
  composite z-score: 0.931
[5]
  composite z-score: 0.95
[6]
  composite z-score: 0.455
[7]
  z-score: 0.694
Lefty1
  composite z-score: -1.01
[8]
  composite z-score: 0.772
[9]
  z-score: 2.19 (inactive)
[10]
  composite z-score: 0.603
[11]
  z-score: -2.93 (inactive)
[12]
  z-score: 0.925 (inactive)
[13]
  z-score: 0.766 (inactive)
[14]
  z-score: 0.526 (inactive)
[15]
  composite z-score: 1.48
[16]
  composite z-score: 1.4
Torsin-1A (Homo sapiens) [17]
  composite z-score: 0.0262
Torsin-1A (Homo sapiens) [18]
  composite z-score: 0.666
[19]
  composite z-score: -0.695

## O=C1C[C@@](C(=O)NCc2ccccc2)(c2ccc([N+](=O)[O-])cc2)[C@@H](c2ccc(CO)cc2I)N1C1CCCCC1
[1]
  composite z-score: 1.12
[2]
  composite z-score: 1.2
[3]
  composite z-score: 0.532
[4]
  composite z-score: 0.805
[5]
  composite z-score: 1.43
[6]
  composite z-score: 1.25
[7]
  z-score: -0.0219
Lefty1
  composite z-score: 0.721
[8]
  composite z-score: 0.411
[9]
  z-score: -1.2 (inactive)
[10]
  composite z-score: 0.286
[11]
  z-score: -4.73 (inactive)
[12]
  z-score: 0.781 (inactive)
[13]
  z-score: 0.234 (inactive)
[14]
  z-score: 0.583 (inactive)
[15]
  composite z-score: 0.0068
[16]
  composite z-score: 0.572
Torsin-1A (Homo sapiens) [17]
  composite z-score: 0.89
Torsin-1A (Homo sapiens) [18]
  composite z-score: 0.217
[19]
  composite z-score: 1.13
